Assay results from PubChem BioAssay (NCI).
The panel holds about 83,000 compounds, 20% with a hit somewhere; the sample as a whole holds those more often.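 Values shown are percent growth following 48 h exposure of cells in 96-well plates to a single concentration of compound; below 10 was considered active.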 A number with no mark means an inactive call. The source made the active and inactive calls.

Columns and labels:
Assay in all cases: NCI-60 one-dose screen, 48 h (100 = growth as untreated, 0 = no growth, -100 = all killed)
Settings in all cases: 10 µM unless noted
HCT-15 colon = test system: HCT-15 colon
HT29 colon = test system: HT29 colon
SNB-75 CNS = test system: SNB-75 CNS
U251 CNS = test system: U251 CNS
PC-3 prostate = test system: PC-3 prostate
SK-MEL-5 melanoma = test system: SK-MEL-5 melanoma
UACC-62 melanoma = test system: UACC-62 melanoma
LOX IMVI melanoma = test system: LOX IMVI melanoma
SK-MEL-28 melanoma = test system: SK-MEL-28 melanoma
SK-MEL-2 melanoma = test system: SK-MEL-2 melanoma
EKVX NSCLC = test system: EKVX NSCLC
SN12C renal = test system: SN12C renal
UO-31 renal = test system: UO-31 renal
TK-10 renal = test system: TK-10 renal
ACHN renal = test system: ACHN renal
CAKI-1 renal = test system: CAKI-1 renal
A498 renal = test system: A498 renal
MOLT-4 leukemia = test system: MOLT-4 leukemia
CCRF-CEM leukemia = test system: CCRF-CEM leukemia

| Structure (SMILES) | growth (HCT-15 colon) | growth (HT29 colon) | growth (SNB-75 CNS) | growth (U251 CNS) | growth (PC-3 prostate) | growth (SK-MEL-5 melanoma) | growth (UACC-62 melanoma) | growth (LOX IMVI melanoma) | growth (SK-MEL-28 melanoma) | growth (SK-MEL-2 melanoma) | growth (EKVX NSCLC) [%] | growth (SN12C renal) | growth (UO-31 renal) | growth (TK-10 renal) [%] | growth (ACHN renal) | growth (CAKI-1 renal) [%] | growth (A498 renal) | growth (MOLT-4 leukemia) | growth (CCRF-CEM leukemia) |
| --- | --- | --- | --- | --- | --- | --- | --- | --- | --- | --- | --- | --- | --- | --- | --- | --- | --- | --- | --- |
| COC(=O)CSc1ccc(Cl)cc1 | 106% | 103% | 94.9% | 103% | 107% | 114% | 114% | 102% | 108% | 104% | 101 | 121% | 93.3% | 104 | 104% | 95.1 | 79.9% | 88.8% | – |
| CS(=O)(=O)c1ccc(C(=O)N/N=C/c2ccccc2Cl)cc1 | 102% | 104% | 84.9% | 90.3% | 99% | 111% | 98.5% | 99.9% | 103% | – | 97 | 98.3% | 84.3% | 110 | – | 97.8 | 91.3% | 67.7% | 108% |
| O=C1/C(=C/c2ccccc2)SC(=Nc2ccccc2)N1Nc1ccccc1 | 9.11% (active) | 5.63% (active) | 24.2% | 6.12% (active) | 9.43% (active) | -95.7% (active) | -4.34% (active) | -62.1% (active) | 8.52% (active) | -25.2% (active) | 18.9 | -58.3% (active) | – | 31.4 | 10% | 17.1 | -33.1% (active) | -1.49% (active) | 6.81% (active) |
| CC1OC(n2c3ccccc3c3c4c(c5c6ccccc6[nH]c5c32)C(=O)N(CCN2CCOCC2)C4=O)CC(O)C1O (configuration not stated) | 26.5% | 13.4% | 5.86% (active) | 10.4% | 34% | 5.46% (active) | 21.1% | 2.7% (active) | 67.6% | 99.7% | 56.7 | 19.8% | 25.5% | 58.5 | 8.9% (active) | 14.9 | 47.5% | 6.7% (active) | 27% |
| CCN1CCN(Cc2ccc(NC(=O)Nc3ccc(-n4ccc5c(NC(=O)c6ccccc6)nccc54)cc3)cc2C(F)(F)F)CC1 | -6.13% (active) | -35.3% (active) | -88.2% (active) | -75.8% (active) | 54.6% | -97.6% (active) | 41.3% | -84.5% (active) | -96.7% (active) | -31.5% (active) | 87.4 | 58.3% | -48.6% (active) | 25.5 | – | 47.3 | 105% | -32.8% (active) | – |
| O=C1CCCN1C(O)CCN(Cc1ccccc1)Cc1ccc(Cl)cc1 (configuration not stated) | 125% | 98.4% | 101% | 102% | 95.1% | 106% | 102% | 97.2% | 115% | 101% | 101 | 101% | 84.9% | 109 | 108% | 97.3 | 109% | 89.9% | 91.7% |
| O=C(Nc1ccc(Br)cc1)Nc1cccc(Br)c1 | 15.4% | 28.2% | 85% | 28.4% | 4.68% (active) | 65.3% | 5.82% (active) | 33% | 43.7% | 26% | 41 | 32.5% | 34.9% | 29.2 | 14.9% | 50.3 | 21.4% | 1.92% (active) | 15.6% |
| CC(C)(CCc1ccccn1)C(=O)CCCc1ccccn1 | 108% | 97% | 102% | 100% | 89% | 104% | 89.8% | 94.2% | 115% | – | 105 | 94.8% | 85.9% | 97 | 97.4% | 98 | 96.3% | 101% | 84.8% |
| CC(C)C/C=C/C=C/C(=O)N[C@@H](CC(N)=O)C(=O)N[C@@H]1C(=O)N[C@H](c2ccc(O)cc2)C(=O)N[C@H](CCCN)C(=O)N[C@H]([C@@H](C)O)C(=O)N[C@H](c2ccc(O)cc2)C(=O)N[C@H](c2ccc(O)cc2)C(=O)N[C@H]([C@H](C)O)C(=O)N[C@H](Cc2ccccc2)C(=O)N[C@H](CCCN)C(=O)N[C@H](c2ccc(O[C@H]3O[C@@H](CO)[C@@H](O)[C@@H](O)[C@H]3O[C@@H]3O[C@H](CO)[C@H](O)[C@H](O)[C@@H]3O)cc2)C(=O)N[C@H]([C@H](C)O)C(=O)N[C@H](c2ccc(O)cc2)C(=O)NCC(=O)N[C@H](CC(C)C)C(=O)N[C@H](C)C(=O)N[C@H](c2ccc(O)c(Cl)c2)C(=O)O[C@@H]1C(N)=O | 70% | 24.2% | 81.9% | -19% (active) | 83.3% | 26.2% | -4.24% (active) | 36.8% | 22.8% | 88.2% | – | – | 118% | 74.5 | 111% | 97.1 | 199% | – | – |
| CCCCSc1ncnc2c1ncn2C1CCCCO1 (configuration not stated) | 102% | 109% | 104% | 99.9% | 99.5% | 104% | 99.6% | 101% | 119% | 104% | 115 | 103% | 91.2% | 109 | 110% | 110 | 94.6% | 96.9% | 99.6% |
| CCN(CC)CCCC(C)Nc1ccnc2ccc(Oc3ccccc3)cc12 (configuration not stated) | 49.6% | 38.6% | 73.2% | 63.5% | 84.9% | -89% (active) | 31.7% | 36.4% | -6.8% (active) | 112% | 85.5 | 79.1% | 68.5% | – | 67.1% | 79 | 48.4% | 62.6% | 72.5% |
| CCC1=CC2CN(C1)Cc1c([nH]c3ccccc13)[C@@](C(=O)OC)(c1cc3c(cc1OC)N(C)[C@H]1[C@@](O)(C(=O)OC)[C@H](OC(C)=O)[C@]4(CC)C=CCN5CC[C@]31[C@@H]54)C2 (some centres not stated) | 21.5% | 2.55% (active) | -5.65% (active) | 11% | 34.5% | -46.9% (active) | 43.6% | 20% | 62.1% | 5.95% (active) | 68.6 | – | 51.5% | 41.2 | 34.1% | 44.3 | -14.6% (active) | 6.56% (active) | 19.1% |
| CC1CCCN(CCCCOc2ccc(-c3ccc(C#N)cc3)cc2)C1 (configuration not stated) | 56.4% | 14.6% | 90.3% | 71.7% | 75.4% | 46.2% | 89.8% | 83.9% | 100% | 88.6% | – | 89.3% | 74.5% | 80.6 | – | 98.7 | 82.4% | 83.4% | 59.4% |
| O=C1CCCN1C1CCN2CCCc3cccc1c32 (configuration not stated) | 102% | 94.4% | 105% | 103% | 91.3% | 110% | 93.6% | 101% | 115% | – | 102 | 104% | 81.3% | 103 | 106% | 105 | 99.2% | 78.9% | – |
| CC(C)(C)OC[C@@H]1N=C(c2ccc(Br)cc2)Nc2nc3ccccn3c2C1=O | 44.1% | 21.8% | 77.4% | 63.5% | 53.4% | 38.4% | 53.6% | 58.7% | – | 49.2% | 81.6 | 84.1% | 52.1% | 95.1 | 75.3% | 64.2 | 66.9% | 53.7% | 67.8% |
